From PubChem BioAssay (NCATS) come the findings set out here.

The structures appear in SMILES notation. A number with no mark means an inactive call. How the calls were made is not given here.
Potency means the concentration at half of the fitted maximal effect.

The assay relates to HIV-1 nucleocapsid protein NCp7 (binding to TG oligonucleotide). Briefly: HIV Nucleocapsid (AID 346).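 Further: potency is for inhibitors that block NC binding and lower polarization.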 Particulars: HIV-1 NC / fluorescein-TGTGTGTG probe, fluorescence polarization. In a few lines: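 HIV-1 NC (100 nM) binding to fluorescein-labelled ssDNA TG4xF (10 nM) in Hepes pH 7.5, 250mM NaCl, 1uM ZnCl2, TCEP and 2-mercaptoethanol; compounds pin-transferred, 1 hr room temperature, fluorescence polarization read on CCD imager.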
Background: In fluorescence polarisation assays a small probe gives low polarisation when free and higher when bound to something large.
Turning to `CN1CCN(c2ncc3nc(-c4ccccc4)c(=O)n(Cc4ccc(F)cc4)c3n2)CC1`, the Potency is more than 20 µM.

As for `COc1ccccc1CNc1ncnc2ccc(-c3ccc4c(c3)OCO4)cc12`, the Potency was more than 20 µM. With `CCNc1ncc2nc(-c3cn(C)c4ccccc34)c(=O)n(Cc3cccs3)c2n1`, the Potency was more than 20 µM. In the case of `Cc1nc2cnc(N3CCNCC3)nc2n(Cc2cccs2)c1=O`, the Potency is more than 4 µM. Turning to `COc1ccc(-c2nc3cnc(OC)nc3n(C[C@H]3CCCO3)c2=O)cc1`, the Potency is more than 20 µM. As for `CC(C)CN1CCCC2(CCN(C(=O)c3cc(C(F)(F)F)cc(C(F)(F)F)c3)CC2)C1`, the Potency is more than 20 µM. As for `CNc1cc(-c2ccccc2C(F)(F)F)ncn1`, the Potency is more than 20 µM. Regarding `CN1CCN(c2ccnc(-c3ccoc3)n2)CC1`, the Potency is more than 20 µM. Then `N#Cc1ccccc1-c1ccc2ncnc(NCc3cccs3)c2c1`, with more than 20 µM. For the compound `COC(=O)N1CCC[C@@]2(CCN(c3ccncc3)C2)C1`, the Potency is more than 20 µM. For `O=C(c1ccncc1)N1CCC2(CC1)CCN(C(c1ccccc1)c1ccccc1)CC2`, the Potency is more than 20 µM. With `COc1ccc(Oc2ncc3nc(C)c(=O)n(CCc4ccccc4)c3n2)cc1`, the Potency is more than 20 µM. For the compound `COc1ccc(CNc2ncncc2-c2ccc3c(c2)OCO3)c(OC)c1`, the Potency is more than 20 µM. As for `O=S(=O)(c1ccccc1)N1CCC2(CC1)CN(C(c1ccccc1)c1ccccc1)C2`, the Potency is more than 20 µM. Next, `COCC(=O)N1CCC2(CC1)CN(Cc1cc(C(F)(F)F)cc(C(F)(F)F)c1)C2`: more than 20 µM; `COc1ccc(NC(=O)N2CCCC3(CCN(C(C)=O)CC3)C2)cc1`: more than 20 µM. As for `COc1ccc(C(=O)N2CCC3(CCCN(c4ccccc4)C3)CC2)cc1`, the Potency was more than 20 µM. Take `COc1ccc(-n2c(=O)cnc3cnc(Oc4cccc(Cl)c4)nc32)cc1`: the Potency is more than 20 µM. Then `NCCn1c(=O)c(CCc2ccccc2)nc2cncnc21`, with more than 20 µM; and `O=S(=O)(c1ccccc1)N1CCC2(CCCN(Cc3ccccc3)C2)CC1`, with more than 20 µM.

For the compound `Clc1ccccc1-c1nc(NCCN2CCOCC2)c2ccccc2n1`, the Potency is more than 20 µM. Regarding `COCC(=O)N1CCC2(CC1)CCN(c1ccccn1)CC2`, the Potency was more than 20 µM. `N#CCCn1c(=O)c(CCc2ccccc2)nc2cnc(Nc3ccccc3)nc21`: the Potency was more than 4 µM. As for `O=C(c1cccc(F)c1)N1CCC2(CCN(Cc3cc(C(F)(F)F)cc(C(F)(F)F)c3)CC2)CC1`, the Potency is more than 20 µM. In the case of `O=C(c1ccncc1)N1CCC2(CC1)CN(c1ccccn1)C2`, the Potency is more than 20 µM. For the compound `COc1cccc(-c2cc(NCc3cnc(C)cn3)ncn2)c1`, the Potency was more than 20 µM.

Consider `CN1CCCC2(CCN(S(=O)(=O)c3ccccc3)CC2)C1`, for which the Potency is more than 20 µM. Consider `Cc1cnc(CNc2ncnc3ccc(-c4ccccc4CN(C)C)cc23)cn1`, for which the Potency was more than 20 µM. In the case of `O=c1c(-c2ccc(F)cc2)nc2cnc(N3CCNCC3)nc2n1Cc1ccc(F)cc1`, the Potency was more than 20 µM. On to `CN(C)c1ncc2ncc(=O)n(C3CC3)c2n1`, for which the Potency is more than 20 µM. As to `COc1cccc(Nc2ncc3nc(-c4ccc(F)cc4)c(=O)n(C)c3n2)c1`, the Potency is more than 4 µM. Then `COc1cccc(Cn2c(=O)c(CCc3ccccc3)nc3cnc(N4CCOCC4)nc32)c1`, with more than 20 µM. Then `Cn1cccc1C(=O)N1CCC2(CCCN(c3ccccn3)C2)CC1`, with more than 20 µM. `COc1ccc(-n2c(=O)c(C)nc3cnc(Oc4cccc(Cl)c4)nc32)cc1`: the Potency is more than 20 µM. Next, `COCCn1c(=O)c(-c2cccc(C#N)c2)nc2cnc(Oc3ccc(OC)cc3)nc21`: more than 20 µM. On to `O=S(=O)(c1ccccc1)N1CCC2(CCCN(c3ncccn3)C2)CC1`, for which the Potency was more than 20 µM. With `COc1cccc(-c2nc(N3CCN(C)CC3)c3ccccc3n2)c1`, the Potency was more than 20 µM. Then `CN1CCN(c2ncc3nc(-c4cc(F)cc(F)c4)c(=O)n(CCC#N)c3n2)CC1`, with more than 20 µM. Consider `COc1ccc(CNc2ccnc(-c3ccccc3C(F)(F)F)n2)c(OC)c1`, for which the Potency is more than 20 µM.

As for `CN(C)c1ccc(-c2nc(Nc3ccncc3)c3ccccc3n2)cc1`, the Potency was more than 20 µM.
